Records with an inconclusive call do not appear. Entries that show only a call come without a potency. The source made the active and inactive calls. Calls follow the shape of the dose curve; as a rule, active = well fitted inhibition curve with a large enough effect; inconclusive = small, poorly fitted or top-dose-only effect; inactive = flat fitted curve, though single readings scatter.
What was measured:
[1] = target: Luciferin 4-monooxygenase (Photinus pyralis) (UniProt P08659); test: Biochemical firefly luciferase enzyme assay for NPC (AID 624030);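 also: purified P. pyralis luciferase at 10 nM with luciferin and ATP substrate; nearly all actives have a fitted effect of over 70% in size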
Method in brief: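 Counter-screen for direct inhibition of the luciferase enzyme by approved-drug library compounds, run at 10 nM enzyme in 50 mM Tris acetate (final). Luminescence was read within 5 min of enzyme-buffer addition and normalized to PTC124 versus DMSO (0%).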

7G8 = test: qHTS profiling for inhibitors of Plasmodium falciparum proliferation (AID 504749); also: nearly all actives have a fitted effect of over 60% in size; also: potency is read from the fitted curve at half-maximal effect; settings: P. falciparum in erythrocytes, SYBR Green DNA, 72 h; series mostly up to 28.7 µM
Method in brief: (§1)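 Fluorescence of SYBR Green-bound parasite DNA, read at 485/535 nm, served as the growth measure. Infected erythrocytes were cultured with compound 72 h; artemisinin (0.29 uM) and DMSO wells defined the normalization range.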

ATS95 = test: as above; settings: P. falciparum in erythrocytes, SYBR Green DNA, 72 h; series mostly up to 28.7 µM
Method in brief: as §1

C2A = test: as above; settings: P. falciparum in erythrocytes, SYBR Green DNA, 72 h; series mostly up to 28.7 µM
Method in brief: as §1

CP192 = test: as above; settings: P. falciparum in erythrocytes, SYBR Green DNA, 72 h; series mostly up to 28.7 µM
Method in brief: as §1

CP203 = test: as above; settings: P. falciparum in erythrocytes, SYBR Green DNA, 72 h; series mostly up to 28.7 µM
Method in brief: as §1

CP211 = test: as above; settings: P. falciparum in erythrocytes, SYBR Green DNA, 72 h; series mostly up to 28.7 µM
Method in brief: as §1

CP247 = test: as above; settings: P. falciparum in erythrocytes, SYBR Green DNA, 72 h; series mostly up to 28.7 µM
Method in brief: as §1

CP262 = test: as above; settings: P. falciparum in erythrocytes, SYBR Green DNA, 72 h; series mostly up to 28.7 µM
Method in brief: as §1

CP268 = test: as above; settings: P. falciparum in erythrocytes, SYBR Green DNA, 72 h; series mostly up to 28.7 µM
Method in brief: as §1

CP269 = test: as above; settings: P. falciparum in erythrocytes, SYBR Green DNA, 72 h; series mostly up to 28.7 µM
Method in brief: as §1

CP291 = test: as above; settings: P. falciparum in erythrocytes, SYBR Green DNA, 72 h; series mostly up to 28.7 µM
Method in brief: as §1

CP305 = test: as above; settings: P. falciparum in erythrocytes, SYBR Green DNA, 72 h; series mostly up to 28.7 µM
Method in brief: as §1

ECU = test: as above; settings: P. falciparum in erythrocytes, SYBR Green DNA, 72 h; series mostly up to 28.7 µM
Method in brief: as §1

GB4 = test: as above; settings: P. falciparum in erythrocytes, SYBR Green DNA, 72 h; series mostly up to 28.7 µM
Method in brief: as §1

HB3 = test: as above; settings: P. falciparum in erythrocytes, SYBR Green DNA, 72 h; series mostly up to 28.7 µM
Method in brief: as §1

PAD = test: as above; settings: P. falciparum in erythrocytes, SYBR Green DNA, 72 h; series mostly up to 28.7 µM
Method in brief: as §1

SC27B = test: as above; settings: P. falciparum in erythrocytes, SYBR Green DNA, 72 h; series mostly up to 28.7 µM
Method in brief: as §1

TAB113 = test: as above; settings: P. falciparum in erythrocytes, SYBR Green DNA, 72 h; series mostly up to 28.7 µM
Method in brief: as §1

TAB165 = test: as above; settings: P. falciparum in erythrocytes, SYBR Green DNA, 72 h; series mostly up to 28.7 µM
Method in brief: as §1

Luciferin 4-monooxygenase (Photinus pyralis), sequence (P08659 whole entry, looked up): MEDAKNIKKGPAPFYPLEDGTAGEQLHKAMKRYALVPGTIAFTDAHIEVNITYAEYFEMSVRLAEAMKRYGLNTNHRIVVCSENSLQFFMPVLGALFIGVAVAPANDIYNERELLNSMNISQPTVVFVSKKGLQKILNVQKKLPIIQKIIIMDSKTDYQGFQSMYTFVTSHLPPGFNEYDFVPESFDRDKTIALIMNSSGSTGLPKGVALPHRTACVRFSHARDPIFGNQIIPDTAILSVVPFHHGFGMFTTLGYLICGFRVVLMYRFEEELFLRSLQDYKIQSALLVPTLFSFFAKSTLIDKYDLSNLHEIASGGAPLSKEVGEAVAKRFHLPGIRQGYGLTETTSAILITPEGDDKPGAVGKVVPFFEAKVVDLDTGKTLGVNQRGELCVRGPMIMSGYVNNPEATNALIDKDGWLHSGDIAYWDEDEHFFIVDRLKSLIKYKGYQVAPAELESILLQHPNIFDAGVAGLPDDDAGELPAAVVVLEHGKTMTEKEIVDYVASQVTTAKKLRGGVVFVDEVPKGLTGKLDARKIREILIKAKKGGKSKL

Compound | Potency [1] | Potency (7G8) | Potency (ATS95) | Potency (C2A) | Potency (CP192) | Potency (CP203) | Potency (CP211) | Potency (CP247) | Potency (CP262) | Potency (CP268) | Potency (CP269) | Potency (CP291) | Potency (CP305) | Potency (ECU) | Potency (GB4) | Potency (HB3) | Potency (PAD) | Potency (SC27B) | Potency (TAB113) | Potency (TAB165)
NC(=O)NC(CCC(=O)O)C(=O)O (stereo not drawn) | inactive | inactive | inactive | inactive | inactive | inactive | inactive | inactive | inactive | inactive | inactive | inactive | inactive | inactive | inactive | inactive | inactive | inactive | inactive | inactive
CC(CCC(=O)O)C1CCC2C3C(=O)C[C@@H]4CC(=O)CC[C@@]4(C)C3CC(=O)[C@]12C (stereo partly drawn) | inactive | inactive | inactive | inactive | inactive | inactive | inactive | inactive | inactive | inactive | inactive | inactive | inactive | inactive | inactive | inactive | inactive | inactive | inactive | inactive
CC(=O)N1CC(O)CC1C(=O)O (stereo not drawn) | inactive | inactive | inactive | inactive | inactive | inactive | inactive | inactive | inactive | inactive | inactive | inactive | inactive | inactive | inactive | inactive | inactive | inactive | – | inactive
O=C(O)c1ccc(N[C@@H]2OC[C@@H](O)[C@@H](O)[C@@H]2O)cc1 | inactive | inactive | inactive | inactive | inactive | inactive | inactive | inactive | inactive | inactive | inactive | inactive | inactive | inactive | inactive | inactive | inactive | inactive | inactive | inactive
CN(C)CC/C=C1\c2ccccc2COc2ccc(CC(=O)O)cc21 | inactive | inactive | inactive | inactive | inactive | inactive | inactive | inactive | inactive | inactive | inactive | inactive | inactive | inactive | inactive | inactive | inactive | inactive | inactive | inactive
NC(=O)OC[C@@H]1[C@H](NC(=O)/C(=N/OCC(=O)O)c2csc(N)n2)C(=O)N1S(=O)(=O)O | inactive | inactive | inactive | inactive | inactive | inactive | inactive | inactive | inactive | – | inactive | inactive | inactive | inactive | inactive | inactive | inactive | inactive | inactive | inactive
CC1(C)CC1C(=O)N/C(=C/CCCCSCC(N)C(=O)O)C(=O)O (stereo not drawn) | inactive | inactive | inactive | inactive | inactive | inactive | inactive | inactive | inactive | inactive | inactive | inactive | inactive | inactive | inactive | inactive | inactive | inactive | inactive | inactive
NC(=O)c1ncn(C2OC(CO)C(O)C2O)c1N (stereo not drawn) | inactive | inactive | inactive | inactive | inactive | inactive | inactive | inactive | inactive | inactive | inactive | inactive | inactive | inactive | inactive | inactive | inactive | inactive | inactive | inactive
CNC1C(O)C(OC2C(NC(=O)C(O)CN)CC(N)C(OC3OC(CN)C(O)C(O)C3O)C2O)OCC1(C)O (stereo not drawn) | inactive | inactive | inactive | inactive | inactive | inactive | inactive | inactive | – | inactive | inactive | inactive | inactive | inactive | inactive | inactive | inactive | inactive | inactive | inactive
COc1cc2c(cc1O)CCN[C@@]21CS[C@H]2c3c(OC(C)=O)c(C)c4c(c3C(COC1=O)N1C2C2c3c(cc(C)c(OC)c3O)CC([C@@H]1O)N2C)OCO4 (stereo partly drawn) | inactive | 0.3 nM (active) | 0.9 nM (active) | 2.8 nM (active) | 1.5 nM (active) | 0.4 nM (active) | 0.5 nM (active) | 1.1 nM (active) | 0.5 nM (active) | 0.5 nM (active) | 0.5 nM (active) | 0.4 nM (active) | 0.5 nM (active) | 0.8 nM (active) | 0.2 nM (active) | 0.3 nM (active) | – | 0.8 nM (active) | 0.9 nM (active) | 1 nM (active)
CO[C@H]1C[C@@H]2CC[C@@H](C)[C@@](O)(O2)C(=O)C(=O)N2CCCC[C@H]2C(=O)O[C@H]([C@H](C)C[C@@H]2CC[C@@H](O)[C@H](OC)C2)CC(=O)[C@H](C)/C=C(\C)[C@@H](O)[C@@H](OC)C(=O)[C@H](C)C[C@H](C)/C=C/C=C/C=C/1C | inactive | 1000 nM (active) | 3980 nM (active) | 3550 nM (active) | 4780 nM (active) | 1690 nM (active) | 4260 nM (active) | 3550 nM (active) | 4780 nM (active) | 4780 nM (active) | 4260 nM (active) | 4260 nM (active) | 6750 nM (active) | 2510 nM (active) | 1690 nM (active) | 8910 nM (active) | 1000 nM (active) | 2510 nM (active) | 2510 nM (active) | 1780 nM (active)
NC(=O)C1CC2(NC(=O)NC2=O)c2cc(F)ccc2O1 (stereo not drawn) | inactive | inactive | inactive | inactive | inactive | inactive | inactive | inactive | inactive | inactive | inactive | inactive | inactive | inactive | inactive | inactive | inactive | inactive | inactive | inactive
CC[C@H](C)[C@H]1O[C@]2(CC[C@@H]1C)C[C@@H]1C[C@@H](C/C=C(\C)[C@H](O[C@@H]3C[C@H](OC)[C@H](O[C@@H]4C[C@H](OC)[C@@H](O)[C@H](C)O4)[C@H](C)O3)[C@@H](C)/C=C/C=C3\CO[C@@H]4[C@H](O)C(C)=C[C@@H](C(=O)O1)[C@]34O)O2 | inactive | 2000 nM (active) | 1120 nM (active) | 1410 nM (active) | 1690 nM (active) | 1510 nM (active) | 1350 nM (active) | 1000 nM (active) | 1200 nM (active) | 1690 nM (active) | 1350 nM (active) | 1510 nM (active) | 1690 nM (active) | 891 nM (active) | 1510 nM (active) | 2000 nM (active) | 1410 nM (active) | 1000 nM (active) | 891 nM (active) | 794 nM (active)
C[n+]1c2cc(N)ccc2cc2ccc(N)cc21 | inactive | 63.1 nM (active) | 1120 nM (active) | 1000 nM (active) | 1200 nM (active) | 1070 nM (active) | 953 nM (active) | 1120 nM (active) | 1350 nM (active) | 757 nM (active) | 953 nM (active) | 1200 nM (active) | 757 nM (active) | 1260 nM (active) | 213 nM (active) | 447 nM (active) | 1000 nM (active) | 1580 nM (active) | 891 nM (active) | 398 nM (active)
NCCCCC(N)C(=O)O (stereo not drawn) | inactive | inactive | inactive | inactive | inactive | inactive | inactive | inactive | inactive | inactive | inactive | inactive | inactive | inactive | inactive | inactive | inactive | inactive | inactive | inactive
CCCCC(=O)O[C@]1(C(=O)CO)CCC2C3CCC4=CC(=O)CCC4(C)C3C(O)CC21C (stereo partly drawn) | inactive | 12600 nM (active) | inactive | inactive | inactive | inactive | inactive | inactive | inactive | inactive | inactive | inactive | inactive | inactive | inactive | inactive | inactive | inactive | inactive | inactive
CO/N=C(/C(=O)N[C@@H]1C(=O)N2C(C(=O)O)=C(CSc3cnns3)CS[C@H]12)c1csc(N)n1 | inactive | inactive | inactive | inactive | inactive | inactive | inactive | inactive | inactive | inactive | inactive | inactive | inactive | inactive | inactive | inactive | inactive | inactive | inactive | inactive
CCN(CC)CC(=O)Nc1c(C)cc(C)cc1C | inactive | inactive | inactive | inactive | inactive | inactive | inactive | inactive | inactive | inactive | inactive | inactive | inactive | inactive | inactive | inactive | inactive | inactive | inactive | inactive
CC(=O)OCC(=O)[C@@]1(O)CCC2C3C[C@H](C)C4=CC(=O)C=CC4(C)C3C(O)CC21C (stereo partly drawn) | inactive | inactive | inactive | inactive | inactive | inactive | inactive | inactive | inactive | inactive | inactive | inactive | inactive | inactive | inactive | inactive | inactive | inactive | inactive | inactive
CC1C(=O)C(=O)C=CN1C (stereo not drawn) | inactive | inactive | inactive | inactive | inactive | inactive | inactive | inactive | inactive | inactive | inactive | inactive | inactive | inactive | inactive | inactive | inactive | inactive | inactive | inactive
Nc1nc(F)nc2c1ncn2[C@@H]1O[C@H](CO)[C@@H](O)[C@H]1O | inactive | inactive | inactive | inactive | inactive | inactive | inactive | inactive | inactive | inactive | inactive | inactive | – | inactive | inactive | inactive | inactive | inactive | inactive | inactive
CO/N=C(/C(=O)N[C@@H]1C(=O)N2C(C(=O)O)=C(CSC(=O)c3ccco3)CSC12)c1csc(N)n1 (stereo partly drawn) | inactive | inactive | inactive | inactive | inactive | inactive | inactive | inactive | inactive | inactive | inactive | inactive | – | inactive | – | inactive | inactive | inactive | inactive | inactive

— PubChem BioAssay (NCATS)
